Reference: the supplement of paper PMC10941209

Test system: HFF
Experiment: cell viability relative to DMSO control; higher = less cytotoxic
Details: 1 µM; 72 h
Method: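 Single-dose cytotoxicity screen of the MMV Pandemic Response Box at 1 uM on human foreskin fibroblasts (HFF), 72 h at 37 C. Viability measured by MTT (OD 550 nm) and normalised to the DMSO control (% survival).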

SMILES	cell viability [%]
N[C@H](CCC(=O)N[C@@H](Cc1c[nH]c2ccccc12)C(=O)O)C(=O)O	61.9
O=C(CCCC(F)(F)F)N1CCC(c2nc(-c3nccs3)no2)CC1	67.4
COc1ccc(C2CNC(=O)C2)cc1OC1CCCC1 (stereo not drawn)	69.5
CCCNc1ccc(S(=O)(=O)Nc2cc(C)on2)cc1	69.3
Nc1nc(=O)c(Br)c(-c2ccccc2)[nH]1	64.9
CCOc1ccc(C(=O)NCCc2ccccc2)cc1	63.9
N#Cc1c(F)c(Cl)c(NCc2ccccc2)c(C#N)c1F	66.6
CCOC(=O)/C=C/[C@H](C[C@@H]1CCNC1=O)NC(=O)[C@H](CC)n1cccc(NC(=O)c2cc(C)on2)c1=O	68.3
